Results taken from PubChem BioAssay AID1159580 (chemical genetic matrix, 2015).
Out of some 5,500 compounds screened, about 2,000 (36%) were called active. About 18% were inconclusive and are not listed. Rule as the data show it: active = normalized growth mostly below about 0.91 (no sharp cut-off); inconclusive = no clear call, values can overlap the other calls; inactive = mostly above about 0.92. The list shows a part of the results.

Experiment: chemical genetic growth profiling, strain panel (AID 1159580);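 also: tested at 20 µM; growth read once vehicle control cultures reached saturation at 30 °C; 1 = growth at the plate median or of vehicle wells; lower values mean less growth of the strain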
Conditions: growth OD

Measured: normalized growth

COc1ccc(/C=C/c2cc(O)cc(O[C@@H]3O[C@H](CO)[C@@H](O)[C@H](O)[C@H]3O)c2)cc1O
inactive: S. cerevisiae deletion strains, locus YAL013W, strain DEP1, active compounds read low 1 | S. cerevisiae deletion strains, locus YBR021W, strain FUR4, active compounds read low 0.999 | S. cerevisiae deletion strains, locus YBR229C, strain ROT2, active compounds read low 1.01 | S. cerevisiae deletion strains, locus YCL029C, strain bik1, active compounds read low 1.02 | S. cerevisiae deletion strains, locus YDL035C, strain GPR1, active compounds read low 1.02 | S. cerevisiae deletion strains, locus YDL074C, strain BRE1, active compounds read low 1.01 | S. cerevisiae deletion strains, locus YDL101C, strain DUN1, active compounds read low 1.02 | S. cerevisiae deletion strains, locus YDL134C, strain PPH21, active compounds read low 1.01 | S. cerevisiae deletion strains, locus YDL185W, strain tfp1, active compounds read low 1.02 | S. cerevisiae deletion strains, locus YDL192W, strain arf1, active compounds read low 1.02 | S. cerevisiae deletion strains, locus YDR101C, strain arx1, active compounds read low 1.01 | S. cerevisiae deletion strains, locus YDR150W, strain NUM1, active compounds read low 1.01 | S. cerevisiae deletion strains, locus YDR162C, strain NBP2, active compounds read low 1.02 | S. cerevisiae deletion strains, locus YDR318W, strain mcm21, active compounds read low 1.03 | S. cerevisiae deletion strains, locus YDR388W, active compounds read low 1.01 | S. cerevisiae deletion strains, locus YDR502C, strain sam2, active compounds read low 1.02 | S. cerevisiae deletion strains, locus YEL061C, strain CIN8, active compounds read low 1 | S. cerevisiae deletion strains, locus YER110C, active compounds read low 1.03 | S. cerevisiae deletion strains, locus YER155C, strain BEM2, active compounds read low 0.995 | S. cerevisiae deletion strains, locus YER167W, strain BCK2, active compounds read low 1.03 | S. cerevisiae deletion strains, locus YGL078C, strain dbp3, active compounds read low 1.02 | S. cerevisiae deletion strains, locus YGL086W, strain mad1, active compounds read low 1.03 | S. cerevisiae deletion strains, locus YGL248W, strain PDE1, active compounds read low 1.01 | S. cerevisiae deletion strains, locus YGR078C, strain PAC10, active compounds read low 1.03 | S. cerevisiae deletion strains, locus YGR135W, strain pre9, active compounds read low 1.01 | S. cerevisiae deletion strains, locus YGR229C, strain SMI1, active compounds read low 0.988 | S. cerevisiae deletion strains, locus YGR252W, strain gcn5, active compounds read low 1.06 | S. cerevisiae deletion strains, locus YHR030C, strain SLT2, active compounds read low 1 | S. cerevisiae deletion strains, locus YHR079C, strain IRE1 (second series), active compounds read low 1.02 | S. cerevisiae deletion strains, locus YHR094C, strain hxt1, active compounds read low 1.02 | S. cerevisiae deletion strains, locus YHR129C, strain ARP1, active compounds read low 1.01 | S. cerevisiae deletion strains, locus YHR200W, strain rpn10, active compounds read low 1.03 | S. cerevisiae deletion strains, locus YIL066C, strain RNR3, active compounds read low 1.02 | S. cerevisiae deletion strains, locus YIL073C, strain SPO22, active compounds read low 1.06 | S. cerevisiae deletion strains, locus YIL125W, strain kgd1, active compounds read low 0.999 | S. cerevisiae deletion strains, locus YIR030C, strain dcg1, active compounds read low 1.01 | S. cerevisiae deletion strains, locus YJL095W, strain BCK1, active compounds read low 1.01 | S. cerevisiae deletion strains, locus YJL134W, strain LCB3, active compounds read low 1.01 | S. cerevisiae deletion strains, locus YJL168C, strain set2, active compounds read low 1.01 | S. cerevisiae deletion strains, locus YJL187C, strain SWE1 (second series), active compounds read low 1.01 | S. cerevisiae deletion strains, locus YJR043C, strain POL32, active compounds read low 1.01 | S. cerevisiae deletion strains, locus YJR075W, strain HOC1, active compounds read low 0.973 | S. cerevisiae deletion strains, locus YKL009W, strain mrt4, active compounds read low 1.03 | S. cerevisiae deletion strains, locus YKL068W, active compounds read low 1.02 | S. cerevisiae deletion strains, locus YKL085W, strain MDH1 (second series), active compounds read low 1.04 | S. cerevisiae deletion strains, locus YKL085W, strain MDH1, active compounds read low 1.04 | S. cerevisiae deletion strains, locus YKL190W, strain CNB1, active compounds read low 1 | S. cerevisiae deletion strains, locus YKR001C, strain vps1, active compounds read low 1.03 | S. cerevisiae deletion strains, locus YLR039C, strain RIC1, active compounds read low 1.04 | S. cerevisiae deletion strains, locus YLR058C, strain SHM2, active compounds read low 1.01 | S. cerevisiae deletion strains, locus YLR102C, strain apc9, active compounds read low 1.02 | S. cerevisiae deletion strains, locus YLR262C, strain YPT6, active compounds read low 1.05 | S. cerevisiae deletion strains, locus YLR268W, strain sec22, active compounds read low 1.02 | S. cerevisiae deletion strains, locus YLR330W, strain CHS5, active compounds read low 1.01 | S. cerevisiae deletion strains, locus YLR342W, strain FKS1 (second series), active compounds read low 1.05 | S. cerevisiae deletion strains, locus YLR371W, strain rom2, active compounds read low 1.01 | S. cerevisiae deletion strains, locus YLR418C, strain cdc73, active compounds read low 0.987 | S. cerevisiae deletion strains, locus YML016C, strain PPZ1, active compounds read low 1.02 | S. cerevisiae deletion strains, locus YML032C, strain rad52, active compounds read low 1.01 | S. cerevisiae deletion strains, locus YML124C, strain tub3, active compounds read low 1.01 | S. cerevisiae deletion strains, locus YMR078C, strain ctf18, active compounds read low 1.02 | S. cerevisiae deletion strains, locus YMR223W, strain ubp8, active compounds read low 1.03 | S. cerevisiae deletion strains, locus YMR263W, strain SAP30, active compounds read low 1.02 | S. cerevisiae deletion strains, locus YMR307W, strain GAS1, active compounds read low 1.04 | S. cerevisiae deletion strains, locus YNL067W, strain RPL9B, active compounds read low 1.01 | S. cerevisiae deletion strains, locus YNL128W, strain TEP1, active compounds read low 1.02 | S. cerevisiae deletion strains, locus YNL153C, strain GIM3, active compounds read low 1.02 | S. cerevisiae deletion strains, locus YNL233W, strain BNI4, active compounds read low 1.01 | S. cerevisiae deletion strains, locus YNL250W, strain rad50, active compounds read low 1.03 | S. cerevisiae deletion strains, locus YNL271C, strain bni1, active compounds read low 1.03 | S. cerevisiae deletion strains, locus YNL298W, strain CLA4, active compounds read low 1.03 | S. cerevisiae deletion strains, locus YNL307C, strain MCK1, active compounds read low 1.03 | S. cerevisiae deletion strains, locus YNL322C, strain KRE1, active compounds read low 1.01 | S. cerevisiae deletion strains, locus YNR052C, strain pop2, active compounds read low 1.01 | S. cerevisiae deletion strains, locus YOL006C, strain TOP1, active compounds read low 1.08 | S. cerevisiae deletion strains, locus YOL012C, strain htz1 0.868 | S. cerevisiae deletion strains, locus YOL147C, strain pex11, active compounds read low 1.01 | S. cerevisiae deletion strains, locus YOR061W, strain CKA2, active compounds read low 1.02 | S. cerevisiae deletion strains, locus YOR069W, strain VPS5, active compounds read low 1 | S. cerevisiae deletion strains, locus YOR136W, strain idh2, active compounds read low 1.02 | S. cerevisiae deletion strains, locus YOR144C, strain elg1, active compounds read low 1.01 | S. cerevisiae deletion strains, locus YOR184W, strain ser1, active compounds read low 1.05 | S. cerevisiae deletion strains, locus YOR316C, strain cot1, active compounds read low 1.02 | S. cerevisiae deletion strains, locus YPL055C, strain LGE1, active compounds read low 1.03 | S. cerevisiae deletion strains, locus YPL241C, strain CIN2, active compounds read low 1.01 | S. cerevisiae deletion strains, locus YPR119W, strain clb2, active compounds read low 1.01 | S. cerevisiae deletion strains, locus YPR141C, strain kar3, active compounds read low 1.03 | S. cerevisiae deletion strains, locus YPR163C, strain tif3, active compounds read low 1.03 | S. cerevisiae deletion strains, locus YPR167C, strain met16, active compounds read low 1.02 | S. cerevisiae deletion strains, strain wtn01, active compounds read low 0.994 | S. cerevisiae strains, strain wild type, active compounds read low 1.01
